This is one part of the list. No count for the full screen is at hand.

For this assay, the target named is furin, P09958. Kind of assay: furin cleavage Z-score vs untreated control; higher = more cleavage, active = 3.5 or more, inactive = 1 or less, 8 variable residues between constant flanks. The procedure, abridged: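 Peptides 8 residues long, fused to a cDNA oligonucleotide, were fixed to magnetic beads by the N-terminus and exposed to purified furin. The 0.01 ml reactions contained 50 mM HEPES pH 7.5 with CaCl2 and NaCl at 1:10 enzyme:substrate and ran 7.5, 15 or 30 min. For the cleavage Z-score, log counts of sequenced released DNA were compared with furin-free reactions, lowess-adjusted and scaled by median absolute deviation.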
Sequence of furin, P09958 (P09958 whole entry, the tested form may be a part): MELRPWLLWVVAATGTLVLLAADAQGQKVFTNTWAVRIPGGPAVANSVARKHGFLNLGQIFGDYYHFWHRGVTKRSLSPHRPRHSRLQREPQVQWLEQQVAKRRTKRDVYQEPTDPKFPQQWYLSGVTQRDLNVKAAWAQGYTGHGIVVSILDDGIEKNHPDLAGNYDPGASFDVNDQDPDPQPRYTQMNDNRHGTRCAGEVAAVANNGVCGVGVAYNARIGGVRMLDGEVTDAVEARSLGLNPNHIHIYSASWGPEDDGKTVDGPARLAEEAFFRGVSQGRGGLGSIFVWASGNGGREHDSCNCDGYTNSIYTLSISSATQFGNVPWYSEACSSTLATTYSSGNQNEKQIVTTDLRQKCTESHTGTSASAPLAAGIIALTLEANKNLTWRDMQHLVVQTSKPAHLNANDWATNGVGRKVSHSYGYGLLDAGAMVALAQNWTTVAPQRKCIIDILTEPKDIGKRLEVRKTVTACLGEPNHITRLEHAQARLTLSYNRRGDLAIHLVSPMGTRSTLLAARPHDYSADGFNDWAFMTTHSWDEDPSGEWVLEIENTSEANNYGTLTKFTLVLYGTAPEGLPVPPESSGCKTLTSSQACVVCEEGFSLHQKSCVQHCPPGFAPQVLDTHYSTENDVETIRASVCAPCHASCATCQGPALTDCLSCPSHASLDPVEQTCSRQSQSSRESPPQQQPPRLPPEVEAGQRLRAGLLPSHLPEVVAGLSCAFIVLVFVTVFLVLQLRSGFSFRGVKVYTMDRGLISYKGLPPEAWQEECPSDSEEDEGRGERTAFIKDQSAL

B1: FS-1322 (peptide)
chain: CAFAERSGRGAGNASASA
For B1, the “furin cleavage Z-score” value runs as follows: (7.5 min) -0.454 (inactive); (15 min) 0.465 (inactive); (30 min) 0.178 (inactive).

B2: FS-163 (peptide)
chain: CAGRHCVRRSAGNASASA
As to B2, the “furin cleavage Z-score” value (7.5 min) was 3.46, the “furin cleavage Z-score” value (15 min) is 4.86 (active) and the “furin cleavage Z-score” value (30 min) is 4.64 (active).

B3: FS-1588 (peptide)
chain: CAFAERQRRSAGNASASA
Turning to B3, the “furin cleavage Z-score” value (7.5 min) was 11.1 (active), the “furin cleavage Z-score” value (15 min) was 11 (active) and the “furin cleavage Z-score” value (30 min) was 10.4 (active).

B4: FS-530 (peptide)
chain: CAGHGRQERSAGNASASA
As to B4, the “furin cleavage Z-score” value is 1.31 (7.5 min), 3.84 (active) (15 min) and 3.39 (30 min).

B5: FS-1458 (peptide)
chain: CAGTTRQRRSAGNASASA
As for B5, the “furin cleavage Z-score” value is 9.35 (active) (7.5 min), 9.67 (active) (15 min) and 7.94 (active) (30 min).

B6: HC742 (peptide)
chain: CAGSSGGPLLAGNASASA
Consider B6, for which the “furin cleavage Z-score” value runs as follows: (7.5 min) -1.42 (inactive); (15 min) -0.944 (inactive); (30 min) -0.396 (inactive).

B7: HC2422 (peptide)
chain: CAEVPCHRPQAGNASASA
As to B7, the “furin cleavage Z-score” value runs as follows: (7.5 min) 1.53; (15 min) 0.977 (inactive); (30 min) -0.457 (inactive).

B8: HC1995 (peptide)
chain: CAHVCCSMSYAGNASASA
Consider B8, for which the “furin cleavage Z-score” value reads like this: (7.5 min) -0.946 (inactive); (15 min) -0.551 (inactive); (30 min) -0.241 (inactive).

B9: HC2576 (peptide)
chain: CASTPCSAHGAGNASASA
As to B9, the “furin cleavage Z-score” value is, setting by setting: (7.5 min) -0.871 (inactive); (15 min) 0.825 (inactive); (30 min) -0.885 (inactive).

B10: HC630 (peptide)
chain: CAIKLGALTGAGNASASA
Take B10: the “furin cleavage Z-score” value reads like this: (7.5 min) -0.745 (inactive); (15 min) -0.643 (inactive); (30 min) -1.94 (inactive).

B11: HC1021 (peptide)
chain: CAGMMLAEQFAGNASASA
Turning to B11, the “furin cleavage Z-score” value reads like this: (7.5 min) 0.171 (inactive); (15 min) 0.335 (inactive); (30 min) -0.461 (inactive).

B12: FS-90 (peptide)
chain: CASCARHRRSAGNASASA
For the sequence B12, the “furin cleavage Z-score” value is 4.64 (active) (7.5 min), 3.79 (active) (15 min) and 4.71 (active) (30 min).

B13: FS-1825 (peptide)
chain: CARHRRLRGPAGNASASA
Take B13: the “furin cleavage Z-score” value is -1.67 (inactive) (7.5 min), -0.893 (inactive) (15 min) and -1.28 (inactive) (30 min).

B14: FS-1411 (peptide)
chain: CASKRDHRRSAGNASASA
For B14, the “furin cleavage Z-score” value was 1.79 (7.5 min), -0.35 (inactive) (15 min) and 0.449 (inactive) (30 min).

B15: FS-707 (peptide)
chain: CARHRRQRRSAGNASASA
Consider B15, for which the “furin cleavage Z-score” value is 10.1 (active) (7.5 min), 10.5 (active) (15 min) and 8.1 (active) (30 min).

B16: HC1754 (peptide)
chain: CAMEECSQKLAGNASASA
Take B16: the “furin cleavage Z-score” value reads like this: (7.5 min) 1.17; (15 min) 0.659 (inactive); (30 min) 1.26.

B17: FS-2496 (peptide)
chain: CARMRRPPGGAGNASASA
With B17, the “furin cleavage Z-score” value runs as follows: (7.5 min) -0.899 (inactive); (15 min) -0.697 (inactive); (30 min) -0.784 (inactive).

B18: FS-3001 (peptide)
chain: CARMRRALVFAGNASASA
As to B18, the “furin cleavage Z-score” value by setting is: (7.5 min) 4.84 (active); (15 min) 4.35 (active); (30 min) 6.45 (active).

B19: FS-2000 (peptide)
chain: CARDGRDGTPAGNASASA
As to B19, the “furin cleavage Z-score” value (7.5 min) was 0.0974 (inactive), the “furin cleavage Z-score” value (15 min) is -0.249 (inactive) and the “furin cleavage Z-score” value (30 min) was 0.34 (inactive).

B20: FS-2725 (peptide)
chain: CARMRRRPGPAGNASASA
Take B20: the “furin cleavage Z-score” value reads like this: (7.5 min) 0.305 (inactive); (15 min) 1.58; (30 min) 1.1.

B21: HC762 (peptide)
chain: CATTMRSPVFAGNASASA
B21: the “furin cleavage Z-score” value is -1.56 (inactive) (7.5 min), -0.725 (inactive) (15 min) and -0.54 (inactive) (30 min).

B22: FS-2723 (peptide)
chain: CARMRRDGWPAGNASASA
With B22, the “furin cleavage Z-score” value by setting is: (7.5 min) 2.95; (15 min) 4.8 (active); (30 min) 5.65 (active).

B23: HC923 (peptide)
chain: CACAWYELTPAGNASASA
Consider B23, for which the “furin cleavage Z-score” value (7.5 min) was -0.0785 (inactive), the “furin cleavage Z-score” value (15 min) is 0.676 (inactive) and the “furin cleavage Z-score” value (30 min) is -1.48 (inactive).

B24: FS-1695 (peptide)
chain: CARELRNVGVAGNASASA
As to B24, the “furin cleavage Z-score” value is, setting by setting: (7.5 min) -1.56 (inactive); (15 min) 0.756 (inactive); (30 min) -0.781 (inactive).

B25: FS-1703 (peptide)
chain: CARFRRGARSAGNASASA
Take B25: the “furin cleavage Z-score” value was 10.1 (active) (7.5 min), 10.3 (active) (15 min) and 8.23 (active) (30 min).

B26: FS-1754 (peptide)
chain: CARMVRSVKVAGNASASA
Consider B26, for which the “furin cleavage Z-score” value is 3.01 (7.5 min), 4.69 (active) (15 min) and 6.85 (active) (30 min).

B27: FS-2396 (peptide)
chain: CARMTRSVDNAGNASASA
For B27, the “furin cleavage Z-score” value by setting is: (7.5 min) 10.7 (active); (15 min) 10.3 (active); (30 min) 7.86 (active).

B28: HC2234 (peptide)
chain: CAEVVTSTKVAGNASASA
As for B28, the “furin cleavage Z-score” value by setting is: (7.5 min) 0.581 (inactive); (15 min) 0.63 (inactive); (30 min) -0.359 (inactive).

B29: FS-2837 (peptide)
chain: CARTTRSVVHAGNASASA
For B29, the “furin cleavage Z-score” value (7.5 min) is -0.34 (inactive), the “furin cleavage Z-score” value (15 min) was 0.171 (inactive) and the “furin cleavage Z-score” value (30 min) is 0.71 (inactive).

B30: FS-1704 (peptide)
chain: CARFRRGLDNAGNASASA
B30: the “furin cleavage Z-score” value reads like this: (7.5 min) 10.1 (active); (15 min) 8.75 (active); (30 min) 7.17 (active).

B31: HC1695 (peptide)
chain: CAMHECSQHLAGNASASA
Regarding B31, the “furin cleavage Z-score” value was 0.819 (inactive) (7.5 min), 2.72 (15 min) and 1.59 (30 min).

B32: HC772 (peptide)
chain: CAFQVAHLHAAGNASASA
Take B32: the “furin cleavage Z-score” value reads like this: (7.5 min) -0.105 (inactive); (15 min) -0.994 (inactive); (30 min) -1.62 (inactive).

B33: HC2206 (peptide)
chain: CAEVVTSMWVAGNASASA
As to B33, the “furin cleavage Z-score” value is, setting by setting: (7.5 min) 0.942 (inactive); (15 min) -0.688 (inactive); (30 min) -0.185 (inactive).

B34: HC1268 (peptide)
chain: CACTANHDSPAGNASASA
With B34, the “furin cleavage Z-score” value is, setting by setting: (7.5 min) -0.651 (inactive); (15 min) -0.843 (inactive); (30 min) -2.03 (inactive).

B35: HC1433 (peptide)
chain: CADLLEDNVTAGNASASA
For the sequence B35, the “furin cleavage Z-score” value was 0.275 (inactive) (7.5 min), -2.11 (inactive) (15 min) and -1.66 (inactive) (30 min).

B36: HC244 (peptide)
chain: CAGNLPGCSFAGNASASA
B36: the “furin cleavage Z-score” value is -0.0639 (inactive) (7.5 min), 0.93 (inactive) (15 min) and -0.123 (inactive) (30 min).

B37: HC1780 (peptide)
chain: CAMEECSQHCAGNASASA
Regarding B37, the “furin cleavage Z-score” value runs as follows: (7.5 min) 1.81; (15 min) -0.183 (inactive); (30 min) 1.82.

B38: FS-1023 (peptide)
chain: CALHKREKRQAGNASASA
As to B38, the “furin cleavage Z-score” value was 13.9 (active) (7.5 min), 12.1 (active) (15 min) and 10.2 (active) (30 min).

B39: FS-1761 (peptide)
chain: CARPKRKGKCAGNASASA
Consider B39, for which the “furin cleavage Z-score” value runs as follows: (7.5 min) 0.0893 (inactive); (15 min) 0.774 (inactive); (30 min) 1.28.

B40: FS-2399 (peptide)
chain: CARPKRSHHCAGNASASA
B40: the “furin cleavage Z-score” value by setting is: (7.5 min) 4.25 (active); (15 min) 6.93 (active); (30 min) 6.58 (active).

B41: FS-684 (peptide)
chain: CALPFRSKRQAGNASASA
Consider B41, for which the “furin cleavage Z-score” value reads like this: (7.5 min) 9.98 (active); (15 min) 10.9 (active); (30 min) 7.98 (active).

B42: FS-1068 (peptide)
chain: CARPKRSKRQAGNASASA
In the case of B42, the “furin cleavage Z-score” value by setting is: (7.5 min) 12.3 (active); (15 min) 11.8 (active); (30 min) 9.11 (active).

B43: FS-1505 (peptide)
chain: CAYSALHKRQAGNASASA
On to B43, for which the “furin cleavage Z-score” value runs as follows: (7.5 min) 1.15; (15 min) -1.98 (inactive); (30 min) 1.13.

These data come from the supplement of paper PMC3545927.
